The whole screen tested about 290,000 compounds, of which about 800 (0.28%) were called active.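 The calls were made as follows: active = fall in fluorescence gain of 50% or more versus controls, with final raw signal at or below 3038400; inconclusive = same 50% fall but final raw signal above 3038400; inactive = fall in fluorescence gain under 50%.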 The sample as a whole holds a higher share of actives than the screen did.
target: CAAX prenyl protease 2 (Saccharomyces cerevisiae (strain ATCC 204508 / S288c)) (UniProt Q03530); experiment: blockers of Rce1 CaaX peptide cleavage – biochemical, fluorescence, cell-free homogeneous, primary screen (AID 2563); conditions: yeast membranes, quenched prenylated peptide cleavage fluorescence
Sequence (Q03530 whole entry, looked up): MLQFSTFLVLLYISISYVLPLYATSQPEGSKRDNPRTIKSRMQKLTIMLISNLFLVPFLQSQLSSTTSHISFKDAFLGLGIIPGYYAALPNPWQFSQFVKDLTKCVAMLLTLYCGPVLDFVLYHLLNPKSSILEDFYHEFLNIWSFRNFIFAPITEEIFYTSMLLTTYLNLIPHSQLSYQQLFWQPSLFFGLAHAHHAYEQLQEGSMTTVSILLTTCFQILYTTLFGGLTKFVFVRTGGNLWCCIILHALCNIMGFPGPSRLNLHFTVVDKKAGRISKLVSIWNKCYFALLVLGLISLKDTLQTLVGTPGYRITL

SMILES	outcome
CCCCn1c(N)c(N(CCOC)C(=O)COc2c(C)cccc2C)c(=O)[nH]c1=O	inactive
CCCOc1ccccc1C(=O)NCCCC(=O)O	active
CCCCOCCCNC(=O)c1ccccc1OCC	inactive
COc1ccc(CCNC(=O)c2ccccc2OCc2ccccc2)cc1	inactive
O=C(Nc1ccc2nc3n(c(=O)c2c1)CCCC3)c1ccc(Cl)nc1	inactive
O=C(Nc1ccc(S(=O)(=O)N2CCCCC2)cc1)C1CCN(C(=O)c2ccc(F)cc2)CC1	inactive
CC(=O)N(Cc1cccs1)C1CCOC(C)(C)C1 (configuration not stated)	active
O=C(O)CCC(=O)N(Cc1cccs1)Cc1cccs1	inactive
CC1(C)CC(N(Cc2ccccc2)C(=O)Cc2ccccc2)CCO1 (configuration not stated)	inactive
COc1ccccc1CNC(=O)CSc1nc(=O)n(Cc2ccncc2)c2c1CCC2	inactive
Cc1ccccc1C(=O)NCC(c1ccco1)N1CCc2ccccc21 (configuration not stated)	inactive
O=C(NCCS(=O)(=O)N1CCN(c2ccc(F)cc2)CC1)c1ccc2c(c1)OCO2	inactive
N#CCCN(C(=O)COC(=O)c1ccc(S(=O)(=O)N2CCCCCC2)cc1)c1ccccc1	inactive
Cc1ccccc1OCC(=O)Nc1ccc2c(c1)ncn2C	inactive
COc1cc(NC(=O)CSC(=S)N2CCCC2)c(OC)cc1Cl	inactive
O=C(O)c1ccc(/C=N/NC(=O)c2ccc(Br)cc2)cc1	inactive
CN(C)c1ccc(/C=N/NC(=O)c2ccc(Cn3cc(Br)cn3)o2)cc1	inactive
CN(C)c1ccc(/C=N/NC(=O)C(O)c2ccc(Br)cc2)cc1 (configuration not stated)	active
COc1ccc(S(=O)(=O)N2CCCCC2)cc1NC(=O)c1cc([N+](=O)[O-])ccc1N1CCOCC1	inactive
CC1(c2ccc(Cl)cc2Cl)NC(=O)N(CC(=O)Nc2cccnc2Cl)C1=O (configuration not stated)	inactive
COc1ccc(C(CNC(=O)c2cccc(S(=O)(=O)Nc3ccccc3Cl)c2)N2CCOCC2)cc1 (configuration not stated)	inactive
O=C(CCC1CCCCC1)Nc1cc(C(F)(F)F)ccc1N1CCOCC1	inactive
O=C(CN1CCOCC1)Nc1cccc([N+](=O)[O-])c1	inactive

SMILES	outcome
Cc1ccc(S(=O)(=O)CC(=O)Nc2sc(C)c(C)c2C(N)=O)cc1	inactive
Cc1ccc(OCc2nc3ccccc3n2C)cc1	inactive
CCCCCCCCCCOC(=O)Cn1c(COc2ccc(C)cc2)[n+](C)c2ccccc21	active
CCCCOC(=O)Cn1c(=N)n(CCN(CC)CC)c2ccccc21	inactive
CCCCCCCCCCOC(=O)Cn1c(COc2cccc(OC)c2)[n+](C)c2ccccc21	active
CCn1c(=N)n(CC(=O)c2cccc(OC)c2)c2ccccc21	inactive
COc1cccc(OCC(=O)Nc2ccccc2C(N)=O)c1	inactive
Cc1ccc(CC(=O)N(C)CC(=O)N(CC(C)C)c2c(N)n(CC(C)C)c(=O)[nH]c2=O)cc1C	inactive
Cc1ccc(Cc2nnc(SCC(=O)Nc3ccccc3C)[nH]c2=O)cc1	inactive
CC(=O)NC(Cc1c[nH]c2ccccc12)C(=O)O (configuration not stated)	active
Cc1cccc(C)c1OCC(=O)NC(Cc1c[nH]c2ccccc12)C(=O)O (configuration not stated)	inactive
CC(=O)NC(Cc1c[nH]c2ccccc12)C(=O)NCCc1ccccc1 (configuration not stated)	inactive
COc1ccccc1CCC(=O)NNC(=O)c1ccncc1	inactive
O=C(COC(=O)CCOc1ccccc1)Nc1cc(S(=O)(=O)N2CCCCC2)ccc1Cl	inactive
CCN(CC)c1ccc(NC(=O)c2ccc(=O)[nH]c2)cc1S(=O)(=O)Nc1ccc(OC)cc1	inactive
CCOC(=O)c1c(C)oc2cc(Sc3ccccc3)c(O)c(O)c12	inactive
O=C1CCCC(O)=C1N=Nc1ccc2ncsc2c1	active
O=C1CCCC(O)=C1N=Nc1ccc(S(=O)(=O)N2CCOCC2)cc1	inactive
COc1ccc(C(=O)N(Cc2ccccc2)c2ccc(C)cc2)cc1S(=O)(=O)N1CCOCC1	inactive
CC1CC(C)(C)CC2(C1)NC(=O)N(CC(=O)Nc1nccs1)C2=O (configuration not stated)	inactive
COc1ccc(-c2cn3ccc(C)cc3n2)cc1	active
COc1ccc(-c2cn3ccsc3n2)cc1	inactive
CCN(CC)S(=O)(=O)c1ccc(-c2cn3ccc(C)cc3n2)cc1	inactive

SMILES	outcome
Cc1ccc(NC(=O)COC(=O)CNC(=O)c2ccc(Cl)cc2Cl)cc1S(=O)(=O)N1CCOCC1	inactive
C=CCc1ccccc1OCC(=O)N/N=C/c1ccccc1OCC	inactive
O=C(COc1ccc(-n2cnnn2)cc1)Nc1ccccc1Cl	inactive
C=CCc1cccc(/C=N/NC(=O)COc2ccc(-n3cnnn3)cc2)c1O	active
CC(C)CN(C(=O)Cn1c(=O)cnc2ccccc21)C1CCS(=O)(=O)C1 (configuration not stated)	inactive
O=C(NCc1ccc(Cl)cc1)C(=O)NCC1CCCN1S(=O)(=O)c1cccs1 (configuration not stated)	inactive
CCCCN(C(=O)CCNC(=O)NC12CC3CC(CC(C3)C1)C2)c1c(N)n(CCCC)c(=O)[nH]c1=O	inactive
CC(=O)c1ccc(NC(=O)C2CCCN2S(=O)(=O)c2cccs2)cc1 (configuration not stated)	inactive
COc1ccc2c(c1)O/C(=C\c1ccccc1O)C2=O	inactive
Cc1cc(=O)[nH]c(SCc2ccc(Cl)cc2)n1	inactive
Cc1cc(C)nc(SCc2cn3c(C)cc(C)nc3n2)n1	active
Cc1ccc2nc(SCc3cn4c(C)cc(C)nc4n3)[nH]c2c1	inactive
COc1ccc(OCc2cn3c(C)cc(C)nc3n2)cc1	inactive
CCc1cccc(C)c1NC(=O)COC(=O)CNC(=O)c1cccs1	inactive
CCN(CC(=O)Nc1c(F)cccc1F)C(=O)c1ccc(S(=O)(=O)N2CCCCC2)cc1	inactive
Cc1ccc(S(=O)(=O)N2CCCCC2)cc1C(=O)N(C)CC(=O)Nc1cccc(F)c1	inactive
O=C(Nc1ccc(F)c([N+](=O)[O-])c1)C1CCCO1 (configuration not stated)	inactive
CS(=O)(=O)Nc1cccc(C2=NN(S(=O)(=O)c3ccccc3)C(c3cccs3)C2)c1 (configuration not stated)	inactive
CS(=O)(=O)Nc1ccc(C2=NN(S(C)(=O)=O)C(c3cccs3)C2)cc1 (configuration not stated)	active
Cc1ccc(C2CC(c3cccc(NS(C)(=O)=O)c3)=NN2S(C)(=O)=O)cc1 (configuration not stated)	inactive
Cc1ccc(CN2CCN(c3ccccc3Cl)CC2)o1	inactive

From PubChem BioAssay AID2563 (Broad Institute, 2010)
